Test results published in PubChem BioAssay (NCI).
This is part of a sample that, as a whole, favours compounds with a hit. Of some 83,000 tested, about 20% had one in any assay.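 The endpoint reported here, percent growth, reads 100 for growth as untreated, 0 for no net growth and -100 for all cells dead.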 Calls of active or inactive are those of the source.

Test system: HOP-92 NSCLC
Experiment: NCI-60 one-dose screen, 48 h (100 = growth as untreated, 0 = no growth, -100 = all killed)
Details: 10 µM unless noted
Protocol: Growth inhibition of the HOP-92 human Non-Small Cell Lung tumor cell line is measured as a screen for anti-cancer activity. Cells are grown in 96 well plates and exposed to the test compound for 48 hours. Compounds are tested at a single concentration, which is 10^-5 M for most compounds. The reported endpoint is percent growth (GI% or GIPRCNT), where numbers from 0 - 100% represent growth inhibition, and numbers from -100% - 0 represent cell death. For example, a value of 40 represents 60% growth inhibition. A value of 0 means no net growth occurred over the course of the experiment. A value of -40 indicates 40% of cells at the beginning of the experiment died by the end of the experiment. A value of -100 means all cells are dead at the end of the experiment.
NCI-60 Human Tumor Cell Lines Screen was performed using the standard one-dose NCI protocol, which is described in more detail at https://dtp.cancer.gov/discovery_development/nci-60/default.htm.
Compounds with GIPRCNT values below 10 were considered active. Activity score was based on GIPRCNT using the following formula: […]
Score is 0 for GIPRCNT values of 100 or above, 50 for GIPRCNT values of 0, and 100 for GIPRCNT values of -100.

SMILES	growth
COc1ccc(-c2nnc3c4[nH]cnc4ncn23)c(OC)c1	52.9% (inactive)
CCCCCCCC[Si](OCC)(OCC)OCC	88.8% (inactive)
CCOc1cc(/C=C/C(=O)C(C(=O)/C=C/c2ccc(OC(=O)CNc3nnc(C)s3)c(OCC)c2)C(=O)CNc2nnc(C)s2)ccc1OC(=O)CNc1nnc(C)s1	-25.6% (active)
COP(=O)(OC)C(c1ccc(O)cc1)(c1ccc(O)cc1)c1ccc(O)cc1	79.3% (inactive)
O=[N+]([O-])c1ccc(NS(=O)(=O)c2ccc(Cl)c(Cl)c2)cc1	-1.71% (active)
Oc1c(Cl)cc(Oc2cc(Cl)c(O)c(CN3CCOCC3)c2)cc1CN1CCOCC1	79% (inactive)
CCN(CC)CCSc1ncnc2c1cnn2-c1ccc(S(N)(=O)=O)cc1	50.9% (inactive)
COc1cccc(/C=N/Nc2nc3ccccc3s2)c1OC	74.5% (inactive)
N/C(=N\c1nc2ccccc2s1)NC(=O)Nc1ccccc1Cl	139% (inactive)
Cc1ccc(C(=O)Cc2ccccc2)c(O)c1	87.3% (inactive)
CN(C)CCCN=c1cc2c(=O)n(CCCN(C)C)c(=O)c3c(NCCCN(C)C)cc4c(O)n(CCCN(C)C)c(=O)c1c4c3-2	-0.168% (active)
CCCCCCCCCCCCC1CCCC(C)C1 (stereo not given)	69.1% (inactive)
CCN(CC)c1ccc(C(=C2C=CC(=[N+](CC)Cc3cccc(S(=O)(=O)O)c3)C=C2)c2ccc(N(CC)Cc3cccc(S(=O)(=O)O)c3)cc2)cc1	66.3% (inactive)
COc1ccc(C2=NN(C(N)=S)C(c3ccc4c(c3)OCO4)C2)cc1 (stereo not given)	54% (inactive)
N#Cc1c(-c2ccccc2)cc(-c2ccccc2)n(CCC(=O)O)c1=O	74.8% (inactive)
CCC(C)C1NC(=O)C(CCNCS(=O)(=O)O)NC(=O)C(NC(=O)C(CCNCS(=O)(=O)O)NC(=O)C(NC(=O)C(CCNCS(=O)(=O)O)NC(=O)CCCCC(C)C)C(C)O)CCNC(=O)C(C(C)O)NC(=O)C(CCNCS(=O)(=O)O)NC(=O)C(CCNCS(=O)(=O)O)NC(=O)C(C(C)CC)NC1=O (stereo not given)	95.8% (inactive)
Cc1nn(-c2ccccc2)c2nc(N)c(C3=NCCO3)nc12	43.6% (inactive)
[N-]=[N+]=NCc1cccc(/C(O)=C/C(=O)C(=O)O)c1	92.7% (inactive)
CC(=O)c1ccccc1NC(=O)C(C)(c1ccccc1)c1ccccc1	86.4% (inactive)
CC(C)N(Cc1ccccc1)c1c(Cl)ssc1=O	82.5% (inactive)

SMILES	growth
O=C(CC1Sc2ccccc2NC1=O)NNc1cccc(Cl)c1Cl (stereo not given)	24.4% (inactive)
O=C(CSc1ncc(-c2ccccc2)n1-c1ccccc1)Nc1ccc(-c2nc3ccccc3s2)cc1	95.6% (inactive)
c1ccc(COc2ccc(Nc3ncnc4c3cnn4-c3ccccc3)cc2)cc1	98.8% (inactive)
[N-]=[N+]=NCc1ncc(-c2ccc(C(F)(F)F)cc2)c(NC2CCCCCC2)n1	64.5% [50 µM] (inactive)
CSc1nc(N)c2c(n1)N(C)C=NS2(=O)=O	79.1% (inactive)
COc1ccc2c(=O)c(OC)c(-c3cc(OC)c(OC)c(OC)c3)oc2c1	46.5% (inactive)
C[C@H](C(=O)N[C@@H](Cc1ccc(-c2ccccc2)cc1)C(=O)NC1CC(C)(C)N(C)C(C)(C)C1)c1ccc(-c2ccccc2)c(F)c1	-75.5% (active)
O=C(N/N=C/c1cccc([N+](=O)[O-])c1)c1ccc(Br)o1	85.7% (inactive)
O=c1[nH]c(SCc2ccccc2)nc2nc(Nc3ccc(NC(=S)Nc4ccccc4)cc3)nc(-c3ccc(O)cc3O)c12	-2.6% (active)
COc1cc(/C=C/C(=O)C(C(=O)/C=C/c2ccc(OC(=O)CCNC34CC5CC(CC(C5)C3)C4)c(OC)c2)C(=O)CCNC23CC4CC(CC(C4)C2)C3)ccc1OC(=O)CCNC12CC3CC(CC(C3)C1)C2 (stereo not given)	44.6% (inactive)
O=C(CN1CCN(c2ccc(Cl)cc2)CC1)N1CCN(c2nnc(-c3ccc(Cl)cc3)c(-c3ccc(Cl)cc3)n2)CC1	60.1% (inactive)
CC1c2ccccc2-c2ccccc2N1C (stereo not given)	86.1% (inactive)
Oc1ccc(/C=N/Nc2nc3ccccc3s2)c(O)c1	62.8% (inactive)
Nc1ncnc2c1CN(Cc1ccccc1)CC2	87.5% (inactive)
N#CC(C#N)C(C#N)C#N	102% (inactive)
Cc1[nH]cnc1/C=C1\SC(N2CCCCC2)=NC1=O	100% (inactive)
Cn1cc(NC(=O)Nc2cc(C(=O)O)n(C)c2)cc1C(=O)O	119% (inactive)
COC(=O)Nc1ccc2ccc3c(NC(=O)OC)ccc4ccc1c2c43 (tested in a mixture with another compound)	9.3% (active)
NS(=O)(=O)c1ccc(-n2ncc3c(SCc4ccccc4)ncnc32)cc1	43% (inactive)
Cc1ccc(N/N=C(/C(=O)c2ccc(Cl)cc2)c2nc(C)cc(=O)[nH]2)cc1	91% (inactive)
